# In PubChem BioAssay AID1490 (National Center for Advancing Translational Sciences (NCATS), 2009):
# Out of some 310,000 compounds screened, about 11,000 (3.5%) were called active. About 4% were inconclusive and are not listed. Calls follow the shape of the dose curve; as a rule, active = well fitted inhibition curve with a large enough effect; inconclusive = small, poorly fitted or top-dose-only effect, or another doubt; inactive = no such curve, though single readings can be large or run the other way. This excerpt belongs to a sample that is enriched for actives.
# Biological target: 4'-phosphopantetheinyl transferase ffp (Bacillus subtilis) (UniProt Q9F4F7)
# Experiment: qHTS Assay for Inhibitors of Bacillus subtilis Sfp phosphopantetheinyl transferase (PPTase);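 also: the enzyme is Sfp with the accession as filed and its product quenches rhodamine fluorescence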;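 as to largest response in the series, negative = inhibition: 0% = enzyme reaction without inhibitor and -100% = no enzyme wells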
# Conditions: Biochemical Sfp PPTase activity
# Procedure, shortened: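 Reaction rates are the 30-min fluorescence difference (ex 525, em 598 nm) in wells containing 15 nM Sfp, 5 uM rhodamine-CoA and 12.5 uM BHQ-2-YbbR at pH 7.6 with 10 mM MgCl2.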
# Potency is read from the fitted curve at half-maximal effect.
Compound,"largest response in the series, negative = inhibition",Potency
O=S(=O)(NCc1ccccc1)c1ccc(S(=O)(=O)N2CCCC2)cc1,-13.6% (inactive),–
CCOc1ccc(S(=O)(=O)NCCSc2ccccc2)cc1,6.97% (inactive),–
O=C(Nc1cccc(F)c1)[C@@H]1CCCN1,1.19% (inactive),–
CC(NC(=O)CSc1nc2c(cc1C#N)CN(C)CC2)c1ccccc1 (configuration not stated),–,56.2 µM (active)
COc1ccc(OCC(=O)Nc2nnc(-c3ccco3)s2)cc1,-15% (inactive),–
Cc1ccc(CC2CC(=O)N(c3nc(C)cc(C)n3)C2=O)cc1 (configuration not stated),0.267% (inactive),–
COC(=O)c1sc(=S)n(-c2ccc(Cl)cc2)c1C,-2.12% (inactive),–
Cc1ccccc1NC(=O)c1cc(S(=O)(=O)Nc2cccc(C(=O)O)c2)ccc1Cl,17.9% (inactive),–
COc1ccc(-n2c(-c3ccc(OC)c(OC)c3)n[nH]c2=S)cc1,-14.3% (inactive),–
COc1ccc(C(C(=O)NC2CCCC2)N(CCCO)C(=O)Cn2nnc(-c3ccc(C)o3)n2)cc1 (configuration not stated),1.56% (inactive),–
Cc1cc(C)c2oc(C(=O)Nc3ccc(S(=O)(=O)Nc4nccc(C)n4)cc3)cc(=O)c2c1,13.2% (inactive),–
c1ccc(-c2cc(-c3ccccc3)[nH]n2)cc1,4.07% (inactive),–
COc1ccc(CCN2CC(C(=O)NCCN3CCNC3=O)CCC2=O)cc1 (configuration not stated),19% (inactive),–
O=C(O)c1ccccc1C(=O)Nc1nc(-c2ccccc2)cs1,6.83% (inactive),–
Cc1ccc(C)c(NC(=S)NNC(=S)Nc2ccc(C(C)C)cc2)c1,–,4.47 µM (active)
CN(CC1CCCO1)S(=O)(=O)c1ccc(C(=O)Nc2ccc([N+](=O)[O-])cc2)cc1 (configuration not stated),-10.7% (inactive),–
Cc1ccc(SC(CC(=O)c2ccc(C(C)(C)C)cc2)C(=O)O)cc1 (configuration not stated),–,28.2 µM (active)
C#CCOc1ccc(/C=C2/C(=O)NN(c3ccccc3)C2=O)cc1OC,8.7% (inactive),–
COC(=O)/C(=C\Nc1ccccc1)NC(=O)c1ccc(Cl)cc1Cl,–,79.4 µM (active)
CCN(CC(=O)NCc1cccs1)C(=O)c1cccc(S(=O)(=O)Nc2ccccc2OC)c1,9.95% (inactive),–
CCOC(=O)C1=NOC(Cn2cc(C(C)=O)c(=O)[nH]c2=O)C1 (configuration not stated),15.9% (inactive),–

Compound,"largest response in the series, negative = inhibition",Potency
CN(C)C(=O)Cn1c(=O)n(S(=O)(=O)c2ccccc2)c2ccccc21,-0.847% (inactive),–
N#Cc1ccccc1-n1c(N)c(C(=O)N2CCCC2)sc1=S,–,25.1 µM (active)
COc1ccc(C(=O)O/N=C(\N)c2ccccn2)cc1[N+](=O)[O-],9.71% (inactive),–
Cc1nc2nc(SCC(=O)NCc3ccco3)nn2c(C)c1Cc1ccccc1,–,50.1 µM (active)
COc1ccccc1-n1c(=S)[nH]c2c(sc(=S)n2-c2ccc(C)cc2C)c1=O,–,50.1 µM (active)
CC1CCN(c2ccc([N+](=O)[O-])cc2C(N)=O)CC1,9.05% (inactive),–
CCOCCCNc1nc(-c2ccccc2)nc2ccccc12,14.7% (inactive),–
Cc1ccc(NC(=O)[C@H](Cc2ccccc2)NC(=O)C2CCNCC2)cc1,1.09% (inactive),–
O=C(/C=C/c1ccco1)Nc1ccc(Oc2ccccc2)cc1,2.06% (inactive),–
CCOc1ccc(-c2nnn(CC(=O)N3CCN(c4ccc(OC)cc4)CC3)n2)cc1OCC,20.4% (inactive),–
C=CCNC(=O)c1ccccc1SCc1c(C)noc1C,-6.81% (inactive),–
COc1ccc(CCNC(=O)c2ccccc2-c2ccccc2C(=O)O)cc1OC,5.81% (inactive),–
Cc1ccc(S(=O)(=O)NCC(=O)N2CCOCCOCCOCCOCC2)cc1,7.3% (inactive),–
COc1ccc(-n2cc(-c3ccccc3)c3c(=S)nc[nH]c32)cc1,7.93% (inactive),–
Cc1ccc(N2C(=O)C3CC3C2=O)cc1 (configuration not stated),15.7% (inactive),–
CCSc1nc(-c2ccc(OC)cc2)cc(-c2ccc(OC)cc2)c1C#N,4.06% (inactive),–
O=S(=O)(/N=C(/Nc1ccccn1)c1ccccc1)c1ccc(Cl)cc1,27.1% (inactive),–
COCCNC(=O)C1CCN(C(=O)C2CC(=O)N(c3ccc(C)cc3)C2)CC1 (configuration not stated),10.9% (inactive),–
Oc1c(C(c2ccccn2)N2CCOCC2)ccc2cccnc12 (configuration not stated),–,35.5 µM (active)
CC(C)C(=O)NCC(c1cccs1)S(=O)(=O)c1ccc(F)cc1 (configuration not stated),0.881% (inactive),–
Cc1ccc(C)c(NC(CC(=O)c2ccccc2)C(=O)OCC(=O)c2cccs2)c1 (configuration not stated),–,39.8 µM (active)

Compound,"largest response in the series, negative = inhibition",Potency
COc1ccc(-c2cc(=O)oc3cc(OCC(=O)N[C@@H](Cc4c[nH]c5ccccc45)C(=O)O)ccc23)cc1,-17.5% (inactive),–
Cc1ccc(Nc2nc(-c3sc(NC(=O)c4ccccc4)nc3C)cs2)cc1,0.727% (inactive),–
O=C(/C=C/c1ccc(Cl)cc1)NCCCn1ccnc1,-28% (inactive),–
CCOc1ccccc1NC(=O)Cn1nnc(C(=O)NCc2cccs2)c1N,–,50.1 µM (active)
COc1cccc(CCNC(=O)c2cccc(NC(=O)C3=C(C)OCCS3)c2)c1,3.98% (inactive),–
O=C(CN1C(=O)COc2ccc(Cl)cc21)Nc1ccc(N2CCOCC2)cc1,9.73% (inactive),–
O=C(CN1C(=O)COc2ccc(Cl)cc21)N1CCOCC1,9.91% (inactive),–
CN(C)CCCNC(=S)N1CCN(c2nc(-c3ccccc3)cs2)CC1,-3.69% (inactive),–
COC(=O)C1(C)C=CC2(CCCCC2)N1C(C)=O (configuration not stated),-0.895% (inactive),–
CC(=O)N1CCCc2cc(S(=O)(=O)N3CCCC(C(=O)N4CCN(c5cccc(Cl)c5)CC4)C3)ccc21 (configuration not stated),-7.31% (inactive),–
CC(C)n1c(O)c(N=Nc2ccccn2)c2ccccc21,–,50.1 µM (active)
CC(=O)Nc1ccc(NC(=O)CSc2ncnc3c2cnn3Cc2ccccc2)cc1,13.9% (inactive),–
CCOC(=O)C1(CCOc2ccccc2)CCN(Cc2ccc(C#CCCO)cc2)CC1,10.5% (inactive),–
Fc1ccccc1COc1ccccc1CNCc1ccncc1,-8.76% (inactive),–
O=C(Nc1nc2c(F)cc(F)cc2s1)C1COc2ccccc2O1 (configuration not stated),-2.2% (inactive),–
Nc1nonc1-n1nnc(C(=O)N/N=C\c2ccncc2)c1CN1CCCCC1,21.3% (inactive),–
Cc1ccc(C(=O)NCC(=O)OCC(=O)NC2CCCCCCC2)cc1,15.7% (inactive),–
Cc1ccccc1-c1nc(N(C)Cc2ccco2)c2ccccc2n1,-22.5% (inactive),–
Cc1cc(O)ccc1-c1cnc2ccccc2n1,–,50.1 µM (active)
C=CC1=C2C=C(C3CC3)N(CC(C)C)C=C2C(=O)C(C)(OC(=O)c2ccco2)C1=O (configuration not stated),5.15% (inactive),–
